Assay results: the supplement of paper PMC11732987, “Enantioselective OTUD7B fragment discovery through chemoproteomics screening and high-throughput optimisation” (Communications Chemistry, 2025)
Unmarked numbers belong to inactive results.

Columns and labels:
Test in all cases: log2 ratio of Biotin-Ahx-Ub-VS probe labelling (fragment/DMSO); higher = less target engagement (more negative = stronger competition), active = hit call of the paper (q ≤ 0.05, log2 ratio ≤ -1)
Conditions in all cases: compound concentration: 200 uM; treatment time: 3 h
USP19 = biological target: T1, USP19 (UniProt O94966)
T1 sequence (whole entry): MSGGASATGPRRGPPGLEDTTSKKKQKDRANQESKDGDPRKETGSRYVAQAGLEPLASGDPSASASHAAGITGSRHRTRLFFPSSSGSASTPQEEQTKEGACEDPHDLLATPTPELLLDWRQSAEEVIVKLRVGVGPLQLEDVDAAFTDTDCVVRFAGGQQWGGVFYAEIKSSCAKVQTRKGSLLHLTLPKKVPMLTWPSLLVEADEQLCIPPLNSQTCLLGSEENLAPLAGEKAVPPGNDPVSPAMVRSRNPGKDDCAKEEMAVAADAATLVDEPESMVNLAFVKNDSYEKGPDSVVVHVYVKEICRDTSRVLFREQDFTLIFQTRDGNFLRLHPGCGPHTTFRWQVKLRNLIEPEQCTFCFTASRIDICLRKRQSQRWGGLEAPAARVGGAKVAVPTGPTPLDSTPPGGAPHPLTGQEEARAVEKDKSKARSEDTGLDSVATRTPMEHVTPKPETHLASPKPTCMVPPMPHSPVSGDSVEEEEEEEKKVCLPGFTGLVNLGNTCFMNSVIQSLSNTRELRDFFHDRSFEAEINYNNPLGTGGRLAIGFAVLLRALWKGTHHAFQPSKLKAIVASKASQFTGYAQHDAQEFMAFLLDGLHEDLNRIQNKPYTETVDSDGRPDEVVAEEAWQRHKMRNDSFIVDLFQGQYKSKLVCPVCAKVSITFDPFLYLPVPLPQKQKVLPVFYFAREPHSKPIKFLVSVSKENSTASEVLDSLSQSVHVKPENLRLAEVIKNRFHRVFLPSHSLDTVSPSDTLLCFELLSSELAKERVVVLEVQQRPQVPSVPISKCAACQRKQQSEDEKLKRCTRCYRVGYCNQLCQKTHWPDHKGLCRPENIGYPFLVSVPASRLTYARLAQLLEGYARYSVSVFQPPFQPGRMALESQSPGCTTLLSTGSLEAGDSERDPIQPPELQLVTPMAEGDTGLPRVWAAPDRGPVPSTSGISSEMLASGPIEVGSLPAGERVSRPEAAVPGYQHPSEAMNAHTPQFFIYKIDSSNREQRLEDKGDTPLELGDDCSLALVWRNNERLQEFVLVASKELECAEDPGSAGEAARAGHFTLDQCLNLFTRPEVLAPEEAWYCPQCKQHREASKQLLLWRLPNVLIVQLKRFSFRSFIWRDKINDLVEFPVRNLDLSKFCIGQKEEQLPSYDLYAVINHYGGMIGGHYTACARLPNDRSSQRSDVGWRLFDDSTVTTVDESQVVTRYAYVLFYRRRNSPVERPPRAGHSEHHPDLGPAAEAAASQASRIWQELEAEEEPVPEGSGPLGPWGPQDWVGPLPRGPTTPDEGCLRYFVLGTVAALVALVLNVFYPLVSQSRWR
Outline: (§1)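 Each value is an average log2 ratio of fragment to vehicle, tested by unpaired t-test. The underlying Spectronaut label-free quantities were global-median-normalised, and only proteins with ≥2 unique peptides were included. Triplicate HEK293T lysate samples (495 µg) were exposed to fragment at 200 µM or vehicle for 3 h, then to Biotin-Ahx-Ub-VS at 0.5 µM final for 1 h, before NeutrAvidin enrichment of labelled DUBs, LysC and trypsin digestion, and diaPASEF LC-MS/MS.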

USP24 = USP24 (UniProt Q9UPU5)
Outline: as §1

USP25 = biological target: T2, USP25 (UniProt Q9UHP3)
T2 sequence (whole entry): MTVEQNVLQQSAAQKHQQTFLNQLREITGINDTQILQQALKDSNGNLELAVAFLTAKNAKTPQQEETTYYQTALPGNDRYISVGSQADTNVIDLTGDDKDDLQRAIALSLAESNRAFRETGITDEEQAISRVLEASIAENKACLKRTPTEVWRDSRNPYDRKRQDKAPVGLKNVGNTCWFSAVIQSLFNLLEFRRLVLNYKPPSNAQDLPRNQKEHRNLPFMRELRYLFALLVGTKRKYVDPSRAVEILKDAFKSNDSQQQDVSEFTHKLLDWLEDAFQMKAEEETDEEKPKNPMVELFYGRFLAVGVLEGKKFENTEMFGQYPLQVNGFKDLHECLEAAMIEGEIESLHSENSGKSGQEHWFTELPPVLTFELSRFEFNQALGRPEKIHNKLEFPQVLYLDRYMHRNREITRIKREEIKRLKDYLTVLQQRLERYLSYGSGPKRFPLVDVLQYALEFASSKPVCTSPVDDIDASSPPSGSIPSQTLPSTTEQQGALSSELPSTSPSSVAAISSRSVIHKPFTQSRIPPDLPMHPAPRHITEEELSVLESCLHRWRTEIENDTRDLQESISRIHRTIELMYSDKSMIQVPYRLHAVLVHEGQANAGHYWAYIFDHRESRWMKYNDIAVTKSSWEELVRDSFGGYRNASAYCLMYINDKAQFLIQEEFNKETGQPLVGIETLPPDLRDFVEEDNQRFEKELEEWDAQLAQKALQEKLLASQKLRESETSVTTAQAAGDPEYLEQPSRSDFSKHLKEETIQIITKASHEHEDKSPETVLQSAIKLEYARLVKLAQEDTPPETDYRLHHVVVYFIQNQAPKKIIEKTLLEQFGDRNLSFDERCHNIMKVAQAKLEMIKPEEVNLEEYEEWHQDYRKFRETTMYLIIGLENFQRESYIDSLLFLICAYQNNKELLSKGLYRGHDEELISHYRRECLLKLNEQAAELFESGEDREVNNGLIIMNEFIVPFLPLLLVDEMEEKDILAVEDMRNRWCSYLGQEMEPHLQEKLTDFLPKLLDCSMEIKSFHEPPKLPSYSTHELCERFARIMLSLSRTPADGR
Outline: as §1

USP28 = biological target: T3, USP28 (UniProt Q96RU2)
T3 sequence (whole entry): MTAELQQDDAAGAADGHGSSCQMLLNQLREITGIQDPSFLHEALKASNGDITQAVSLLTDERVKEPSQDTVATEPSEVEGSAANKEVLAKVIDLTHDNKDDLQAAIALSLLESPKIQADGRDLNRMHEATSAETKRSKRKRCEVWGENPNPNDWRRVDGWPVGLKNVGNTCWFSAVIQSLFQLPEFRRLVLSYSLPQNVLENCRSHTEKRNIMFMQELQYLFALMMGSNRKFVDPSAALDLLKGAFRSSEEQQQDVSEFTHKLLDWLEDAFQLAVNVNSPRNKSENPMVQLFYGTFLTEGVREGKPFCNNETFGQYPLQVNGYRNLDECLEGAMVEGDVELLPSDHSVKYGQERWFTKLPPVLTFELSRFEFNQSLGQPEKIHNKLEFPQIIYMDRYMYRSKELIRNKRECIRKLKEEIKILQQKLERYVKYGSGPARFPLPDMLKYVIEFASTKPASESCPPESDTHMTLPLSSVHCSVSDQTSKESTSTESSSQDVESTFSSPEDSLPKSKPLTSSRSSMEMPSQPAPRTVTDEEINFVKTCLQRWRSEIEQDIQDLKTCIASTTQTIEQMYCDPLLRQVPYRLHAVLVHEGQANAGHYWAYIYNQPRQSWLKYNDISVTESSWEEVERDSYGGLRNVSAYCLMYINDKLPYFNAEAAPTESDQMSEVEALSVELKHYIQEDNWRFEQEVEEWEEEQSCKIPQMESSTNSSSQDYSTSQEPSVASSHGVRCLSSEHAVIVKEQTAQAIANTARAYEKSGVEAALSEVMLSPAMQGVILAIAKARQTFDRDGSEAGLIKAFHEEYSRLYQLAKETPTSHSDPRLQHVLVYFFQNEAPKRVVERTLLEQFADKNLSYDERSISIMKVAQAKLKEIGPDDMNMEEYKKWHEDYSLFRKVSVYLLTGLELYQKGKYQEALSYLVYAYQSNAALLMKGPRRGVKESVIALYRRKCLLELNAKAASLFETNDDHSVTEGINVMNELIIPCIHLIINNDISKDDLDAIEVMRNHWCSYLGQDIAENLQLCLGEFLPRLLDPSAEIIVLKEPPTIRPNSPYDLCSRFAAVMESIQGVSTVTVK
Outline: as §1

Chain of USP24 (Q9UPU5 whole entry): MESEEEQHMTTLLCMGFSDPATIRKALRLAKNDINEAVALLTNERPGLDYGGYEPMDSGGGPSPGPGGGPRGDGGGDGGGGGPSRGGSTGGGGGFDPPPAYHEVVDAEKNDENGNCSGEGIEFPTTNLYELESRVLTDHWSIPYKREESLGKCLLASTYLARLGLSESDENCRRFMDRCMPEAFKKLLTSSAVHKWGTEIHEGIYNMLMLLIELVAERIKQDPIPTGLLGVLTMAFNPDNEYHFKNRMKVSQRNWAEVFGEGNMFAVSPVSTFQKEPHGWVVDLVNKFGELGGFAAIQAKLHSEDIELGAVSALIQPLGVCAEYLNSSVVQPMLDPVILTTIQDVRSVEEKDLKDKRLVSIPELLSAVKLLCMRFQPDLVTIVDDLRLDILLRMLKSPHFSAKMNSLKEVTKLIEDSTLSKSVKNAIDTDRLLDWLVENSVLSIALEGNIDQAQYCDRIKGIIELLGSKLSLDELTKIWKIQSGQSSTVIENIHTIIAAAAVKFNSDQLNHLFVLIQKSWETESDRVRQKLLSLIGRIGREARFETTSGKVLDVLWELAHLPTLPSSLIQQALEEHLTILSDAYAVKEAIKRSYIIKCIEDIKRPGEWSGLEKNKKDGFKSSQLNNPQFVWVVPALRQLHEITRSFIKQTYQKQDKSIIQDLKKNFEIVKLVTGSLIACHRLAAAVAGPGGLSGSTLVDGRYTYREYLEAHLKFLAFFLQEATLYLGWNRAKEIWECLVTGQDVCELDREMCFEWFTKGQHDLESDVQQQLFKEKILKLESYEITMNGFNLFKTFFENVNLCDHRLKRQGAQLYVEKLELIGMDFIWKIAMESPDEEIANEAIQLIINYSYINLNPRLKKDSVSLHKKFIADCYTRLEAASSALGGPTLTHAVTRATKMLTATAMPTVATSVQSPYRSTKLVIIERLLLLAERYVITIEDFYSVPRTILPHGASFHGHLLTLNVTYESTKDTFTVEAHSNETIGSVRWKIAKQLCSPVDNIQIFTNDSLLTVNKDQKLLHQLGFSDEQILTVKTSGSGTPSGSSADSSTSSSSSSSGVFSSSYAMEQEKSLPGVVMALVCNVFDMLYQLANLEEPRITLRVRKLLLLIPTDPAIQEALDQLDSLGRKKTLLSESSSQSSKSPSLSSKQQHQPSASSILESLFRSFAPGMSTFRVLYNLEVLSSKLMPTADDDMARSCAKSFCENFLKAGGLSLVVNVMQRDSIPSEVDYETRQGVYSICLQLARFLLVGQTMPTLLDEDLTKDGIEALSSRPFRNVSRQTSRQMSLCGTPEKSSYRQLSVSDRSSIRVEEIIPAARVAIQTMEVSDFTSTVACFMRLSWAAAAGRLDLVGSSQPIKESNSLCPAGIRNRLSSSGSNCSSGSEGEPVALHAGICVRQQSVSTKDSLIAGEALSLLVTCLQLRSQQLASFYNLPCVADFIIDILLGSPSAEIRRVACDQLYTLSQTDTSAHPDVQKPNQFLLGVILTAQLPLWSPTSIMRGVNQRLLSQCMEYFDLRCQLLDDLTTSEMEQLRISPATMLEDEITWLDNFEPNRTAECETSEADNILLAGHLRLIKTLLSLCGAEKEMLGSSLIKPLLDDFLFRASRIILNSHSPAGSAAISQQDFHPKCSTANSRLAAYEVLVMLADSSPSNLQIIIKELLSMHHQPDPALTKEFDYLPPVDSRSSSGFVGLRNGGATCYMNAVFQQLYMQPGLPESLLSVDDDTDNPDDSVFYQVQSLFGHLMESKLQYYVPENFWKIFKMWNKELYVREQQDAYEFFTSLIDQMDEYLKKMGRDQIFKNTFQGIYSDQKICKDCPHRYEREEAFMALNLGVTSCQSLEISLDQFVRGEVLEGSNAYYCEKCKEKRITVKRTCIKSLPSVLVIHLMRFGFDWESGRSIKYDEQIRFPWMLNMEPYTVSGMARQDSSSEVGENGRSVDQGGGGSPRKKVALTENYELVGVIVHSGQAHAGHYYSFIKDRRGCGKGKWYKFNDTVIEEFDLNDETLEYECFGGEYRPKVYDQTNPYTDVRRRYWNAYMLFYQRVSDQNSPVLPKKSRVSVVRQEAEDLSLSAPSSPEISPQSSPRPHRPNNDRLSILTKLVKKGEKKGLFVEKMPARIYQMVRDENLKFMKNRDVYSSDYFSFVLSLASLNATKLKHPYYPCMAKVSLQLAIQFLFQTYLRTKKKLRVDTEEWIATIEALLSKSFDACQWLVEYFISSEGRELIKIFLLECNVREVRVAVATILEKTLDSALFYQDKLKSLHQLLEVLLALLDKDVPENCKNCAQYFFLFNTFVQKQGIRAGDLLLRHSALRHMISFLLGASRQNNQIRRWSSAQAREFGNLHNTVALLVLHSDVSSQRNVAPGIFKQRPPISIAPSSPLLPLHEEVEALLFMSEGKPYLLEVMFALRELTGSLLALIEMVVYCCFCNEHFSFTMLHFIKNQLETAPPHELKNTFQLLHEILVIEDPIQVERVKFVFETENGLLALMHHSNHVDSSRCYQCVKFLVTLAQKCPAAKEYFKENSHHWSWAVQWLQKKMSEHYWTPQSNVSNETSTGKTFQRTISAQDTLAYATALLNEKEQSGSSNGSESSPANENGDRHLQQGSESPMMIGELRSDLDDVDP

Cl.O=C(CCl)N1CCn2ncc(O)c2C1
log2 ratio of Biotin-Ahx-Ub-VS probe labelling (USP19): -0.754
log2 ratio of Biotin-Ahx-Ub-VS probe labelling (USP24): -1.05 (active)
log2 ratio of Biotin-Ahx-Ub-VS probe labelling (USP25): -0.877
log2 ratio of Biotin-Ahx-Ub-VS probe labelling (USP28): -1.17 (active)
